PubChem BioAssay (Tox21)
Results filed as inconclusive are left out. Calls of active or inactive are those of the source. Unless noted, the call rests on the fitted dose curve; in most records, active means well fitted curve in the direction sought with a large enough effect in the repeat runs; inconclusive means weak or mixed curves; inactive means no such curve, though single readings can be large; an effect the other way counts as inactive or inconclusive.

Key:
[1] = qHTS assay to identify small molecule antagonists of the androgen receptor (AR) signaling pathway using the MDA cell line in the presence of 0.5 nM R1881 - cell viability counter screen (AID 1259242); further: nearly all actives have a fitted effect of over 45% in size
Procedure, shortened: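 Cells seeded at 3,000/well and allowed 5 hr at 37C, 0% CO2 before compound transfer and R1881 (0.5 nM final) addition; 16 hr later, live-cell protease fluorescence indicated cytotoxicity.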

[2] = qHTS assay to identify small molecule phospholipidosis (PLD) inducers (AID 1259344; active means well fitted curve in the direction sought with a large enough effect; an effect the other way counts as inactive or inconclusive)
Procedure, shortened: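 Accumulated phospholipid, stained red by LipidTOX during 24 h compound treatment of HepG2 cells at 37 C, is quantified from images as pit number and intensity, normalised per cell using Hoechst-stained nuclei.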

[3] = qHTS assay to identify small molecule HDAC inhibitors (AID 1259364);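 further: wild-type HCT-116 cells with endogenous class I/II HDAC activity; top concentration of the series differs between compounds; nearly all actives have a fitted effect of over 45% in size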
Procedure, shortened: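 HCT-116 wt cells, 1,500/well, overnight attach. Compounds (DMSO) 2 h, 37 °C. HDAC-Glo I/II, 30 min RT. Luminescence.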

[4] = qHTS assay to identify small molecule HDAC inhibitors - cell viability counter screen (AID 1259365); further: series mostly up to about 92 µM; nearly all actives have a fitted effect of over 50% in size
Procedure, shortened: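 Luminescence from CellTiter-Glo, developed 30min at room temperature, reports viability of wild-type HCT-116 cells treated 2hr with compounds at 37 C and 5% CO2 after overnight plating.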

[5] = qHTS assay to identify small molecule agonists of the sonic hedgehog signaling (Shh) pathway - cell viability counter screen (AID 1259366); further: nearly all actives have a fitted effect of over 50% in size; further: potency means the concentration at half of the fitted maximal effect
Procedure, shortened: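 Cytotoxicity counter screen run in the same wells as the Shh reporter assay. NIH/3T3 cells carrying a Gli1 response element–driven luciferase were treated with DMSO-dissolved compounds for 24hr, and live-cell protease activity was measured with CellTiter-Fluor.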

[6] = qHTS assay to identify small molecule antagonists of the sonic hedgehog signaling (Shh) pathway - cell viability counter screen (AID 1259367); further: nearly all actives have a fitted effect of over 55% in size
Procedure, shortened: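 CellTiter-Fluor signal in conditioned medium-stimulated 3T3 Gli1-Luc cells, 23 hr compound exposure, 37C.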

[7] = qHTS assay to identify small molecule agonists of the sonic hedgehog signaling (Shh) pathway (AID 1259368; calls by dose curve;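 further: NIH/3T3-derived 3T3Gli1-Luc cells carrying a stable Gli1-driven firefly luciferase reporter; series mostly up to about 92 µM; nearly all actives have a fitted effect of over 15% in size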)
Procedure, shortened: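 Following a 24 hr incubation with DMSO-dissolved compounds at 37 C, 5% CO2, Gli1-Luc NIH/3T3-derived cells received luciferase reagent for 30 min at room temperature prior to luminescence measurement.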

[8] = qHTS assay to identify small molecule antagonists of the sonic hedgehog signaling (Shh) pathway (AID 1259369; calls by dose curve; further: nearly all actives have a fitted effect of over 45% in size; further: potency means the concentration at half of the fitted maximal effect)
Procedure, shortened: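 Read-out is luminescence from a firefly luciferase gene controlled by the Gli1 response element, in 3T3Gli1-Luc cells pre-incubated 4hr then exposed to compounds and conditioned medium for 24hr.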

[9] = qHTS assay to identify small molecule agonists of the androgen receptor (AR) signaling pathway in the presence of an antagonist - cell viability counter screen (AID 1259379);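 further: MDA-kb2 human breast cancer cells carrying an MMTV luciferase reporter; series mostly up to about 92 µM; nearly all actives have a fitted effect of over 25% in size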
Procedure, shortened: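 Each compound was tested at 15 concentrations on MDA-kb2 cells in the presence of 3.0uM nilutamide. Viability was measured by CellTiter-Fluor fluorescence after a 16 hr incubation at 37C in a CO2-free atmosphere.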

[10] = qHTS assay to identify small molecule agonists of the estrogen receptor beta (ER-beta) signaling pathway - cell viability counter screen (AID 1259380); further: nearly all actives have a fitted effect of over 30% in size; further: potency means the concentration at half of the fitted maximal effect
Procedure, shortened: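 Compounds dissolved in DMSO were pin-transferred onto ER-beta-UAS-bla HEK293T cells that had settled 6 hr, and exposure ran 16 hr at 37C. Following the reporter read, CellTiter-Glo luminescence after 30 min at room temperature indicated cytotoxicity.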

[11] = qHTS assay to identify small molecule antagonists of the estrogen receptor beta (ER-beta) signaling pathway - cell viability counter screen (AID 1259382); further: nearly all actives have a fitted effect of over 55% in size; further: potency means the concentration at half of the fitted maximal effect;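 on activity change, negative = cytotoxicity: HEK293T cells carrying ER-beta-UAS-bla reporter stimulated with estradiol; series mostly up to about 92 µM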
Procedure, shortened: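 CellTiter-Glo ATP luminescence measured after the LiveBLAzer read in the same wells; ER-beta-UAS-bla HEK293T cells, 16 hr compound treatment with 1nM 17-beta-estradiol agonist at 37C, 5% CO2.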

[12] = qHTS assay to identify small molecule agonists or antagonists of the thyroid stimulating hormone receptor (TSHR) signaling pathway - wild type cell line counter screen (AID 1259384; calls by dose curve)
Procedure, shortened: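 Counter screen in untransfected Hek293: compounds (15-point titration, triplicate) plus phosphodiesterase inhibitor Ro20-1724 added after 18 h plating; 30 min RT. Intracellular cAMP via competitive d2/cryptate immunoassay, 1 h incubation.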

[13] = molecular target: Thyrotropin receptor (Homo sapiens) (UniProt P16473); assay: qHTS assay to identify small molecule antagonists of the thyroid stimulating hormone receptor (TSHR) signaling pathway (AID 1259385; calls by dose curve; further: nearly all actives have a fitted effect of over 20% in size; further: potency means the concentration at half of the fitted maximal effect)
Procedure, shortened: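 Antagonist mode: compound-treated TSHR-expressing HEK293 cells were stimulated with 1.5 ng/mL TSH (final) in presence of Ro20-1724 for 30 min at RT. HTRF cAMP detection after 1 h; each compound tested at 15 concentrations, triplicate.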

[14] = qHTS assay to identify small molecule agonists of the estrogen receptor alpha (ER-alpha) signaling pathway in the presence of an antagonist - cell viability counter screen (AID 1259386);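 further: series mostly up to about 92 µM; cells exposed to compounds for 22 h at 37 °C before the viability read; nearly all actives have a fitted effect of over 30% in size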
Procedure, shortened: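 Using estrogen-depleted VM7Luc4E2 cells, the 15-concentration compound series was applied together with 10.0nM ICI-182,780 and incubated 22hr at 37C/5% CO2. Cell viability was then scored by CellTiter-Fluor.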

[15] = molecular target: Estrogen receptor (Homo sapiens) (UniProt P03372); assay: qHTS assay to identify small molecule antagonists of the estrogen receptor alpha (ER-alpha) signaling pathway using the BG1 cell line in the presence of 0.1 nM 17-beta-estradiol (AID 1259244); further: nearly all actives have a fitted effect of over 50% in size; further: potency means the concentration at half of the fitted maximal effect
Procedure, shortened: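 Luciferase signal from VM7Luc4E2 ERE-reporter cells, co-dosed with test compound and 0.1 nM final 17beta-estradiol for 22 h, read with ONE-Glo.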

[16] = molecular target: Estrogen receptor (Homo sapiens) (UniProt P03372); assay: qHTS assay to identify small molecule agonists of the estrogen receptor alpha (ER-alpha) signaling pathway in the presence of an antagonist (AID 1259383; calls by dose curve; further: top concentration of the series differs between compounds; nearly all actives have a fitted effect of over 15% in size)
Procedure, shortened: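 Luminescent ERE-luciferase reporter, VM7Luc4E2 cells (endogenous ER-alpha); 10.0nM ICI-182,780 final; 15-point compound titration; 22hr at 37C; ONE-Glo, 30min RT.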

[17] = molecular target: Estrogen receptor beta (Homo sapiens) (UniProt Q92731); assay: qHTS assay to identify small molecule agonists of the estrogen receptor beta (ER-beta) signaling pathway (AID 1259377; active means well fitted activation curve with a large enough effect in the signal ratio in the repeat runs, not every such curve was filed as active; the % refers to the signal ratio)
Procedure, shortened: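 HEK293T ER-beta-UAS-bla; 2% charcoal-stripped FBS; cells pre-incubated 6 hr, compound 16 hr, 37C/5% CO2; LiveBLAzer B/G FRET substrate 2 h RT; fluorescence intensity read.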

[18] = molecular target: Estrogen receptor beta (Homo sapiens) (UniProt Q92731); assay: qHTS assay to identify small molecule antagonists of the estrogen receptor beta (ER-beta) signaling pathway (AID 1259378; active means well fitted inhibition curve with a large enough effect in the signal ratio in the repeat runs, not every such curve was filed as active; the % refers to the signal ratio)
Procedure, shortened: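 Antagonist mode: compounds added to beta-lactamase reporter HEK293T ER-beta-UAS cells stimulated with E2 (1nM final), 16 hr at 37C. LiveBLAzer B/G FRET substrate, 2 hours room temperature, fluorescence read-out.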
On the % scale 0 is the no-effect control and ±100 the full control effect.

Sequence of Thyrotropin receptor (Homo sapiens) (P16473 whole entry, looked up): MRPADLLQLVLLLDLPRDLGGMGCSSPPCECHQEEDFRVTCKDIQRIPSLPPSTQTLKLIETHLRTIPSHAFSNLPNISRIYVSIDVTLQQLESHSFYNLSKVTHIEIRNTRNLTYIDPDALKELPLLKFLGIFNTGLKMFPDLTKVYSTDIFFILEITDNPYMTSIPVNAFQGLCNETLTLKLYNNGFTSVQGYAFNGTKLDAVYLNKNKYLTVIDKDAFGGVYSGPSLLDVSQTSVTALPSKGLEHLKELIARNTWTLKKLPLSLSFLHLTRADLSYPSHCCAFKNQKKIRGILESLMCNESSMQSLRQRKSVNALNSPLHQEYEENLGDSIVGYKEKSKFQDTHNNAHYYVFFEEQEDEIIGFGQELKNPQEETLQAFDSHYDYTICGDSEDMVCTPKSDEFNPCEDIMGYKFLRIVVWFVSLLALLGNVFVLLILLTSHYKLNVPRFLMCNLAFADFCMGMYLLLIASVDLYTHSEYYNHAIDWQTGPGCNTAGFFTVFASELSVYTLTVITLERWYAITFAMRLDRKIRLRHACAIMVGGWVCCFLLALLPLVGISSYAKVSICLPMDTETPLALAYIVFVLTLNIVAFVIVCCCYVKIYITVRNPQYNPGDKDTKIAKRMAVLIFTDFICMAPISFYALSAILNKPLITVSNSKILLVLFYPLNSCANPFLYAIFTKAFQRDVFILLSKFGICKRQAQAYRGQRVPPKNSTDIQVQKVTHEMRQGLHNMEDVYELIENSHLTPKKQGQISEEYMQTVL
Sequence of Estrogen receptor beta (Homo sapiens) (Q92731 whole entry, looked up): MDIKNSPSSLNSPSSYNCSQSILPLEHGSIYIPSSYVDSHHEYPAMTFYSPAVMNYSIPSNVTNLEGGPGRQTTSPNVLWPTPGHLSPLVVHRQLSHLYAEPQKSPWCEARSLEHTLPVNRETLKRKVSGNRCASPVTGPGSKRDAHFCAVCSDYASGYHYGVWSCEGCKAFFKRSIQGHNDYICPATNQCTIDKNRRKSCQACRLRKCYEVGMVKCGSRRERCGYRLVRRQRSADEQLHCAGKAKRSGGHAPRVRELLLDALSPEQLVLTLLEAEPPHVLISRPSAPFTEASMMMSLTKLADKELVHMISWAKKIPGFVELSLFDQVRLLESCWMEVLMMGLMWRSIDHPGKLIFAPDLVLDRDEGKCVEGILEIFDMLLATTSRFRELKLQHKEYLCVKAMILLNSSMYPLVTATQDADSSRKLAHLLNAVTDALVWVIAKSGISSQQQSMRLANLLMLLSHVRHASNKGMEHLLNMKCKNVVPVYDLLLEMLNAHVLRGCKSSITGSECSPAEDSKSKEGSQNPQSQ
Sequence of Estrogen receptor (Homo sapiens) (P03372 whole entry, looked up): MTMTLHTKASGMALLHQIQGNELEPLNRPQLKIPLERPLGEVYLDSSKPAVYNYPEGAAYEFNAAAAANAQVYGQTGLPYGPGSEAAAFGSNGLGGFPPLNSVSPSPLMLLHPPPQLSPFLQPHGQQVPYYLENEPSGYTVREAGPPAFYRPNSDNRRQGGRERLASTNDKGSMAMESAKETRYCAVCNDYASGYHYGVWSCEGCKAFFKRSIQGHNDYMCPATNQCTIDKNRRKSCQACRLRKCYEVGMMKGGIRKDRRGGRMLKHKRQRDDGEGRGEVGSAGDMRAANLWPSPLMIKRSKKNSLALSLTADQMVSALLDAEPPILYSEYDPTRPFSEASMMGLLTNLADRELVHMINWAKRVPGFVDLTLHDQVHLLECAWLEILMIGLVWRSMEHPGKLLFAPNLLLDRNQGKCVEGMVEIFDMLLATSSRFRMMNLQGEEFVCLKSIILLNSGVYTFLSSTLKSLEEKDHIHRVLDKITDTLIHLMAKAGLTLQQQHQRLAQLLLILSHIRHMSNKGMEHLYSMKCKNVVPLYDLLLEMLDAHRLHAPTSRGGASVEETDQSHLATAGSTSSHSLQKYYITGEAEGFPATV

O=C(NCCO[N+](=O)[O-])c1cccnc1
inactive: Potency [1] | Potency [2] | Potency [3] | Potency [4] | Potency [5] | Potency [6] | outcome [7] | Potency [8] | Potency [9] | Potency [10] | Potency [11] | Potency [12] | Potency [13] | Potency [14]

C=C(C)C(=O)OCCO
inactive: Potency [1] | Potency [15] | Potency [3] | Potency [5] | Potency [6] | outcome [7] | Potency [9] | Potency [10] | Potency [11] | Potency [16] | Potency [12] | Potency [13] | Potency [14]

C/C=C/C(=O)CC
active: Potency [8] 5.9 µM
inactive: viability change, negative = cytotoxic [1] -0.0358% [at 19 µM] | Potency [15] | activity change, negative = inhibition [3] -0.325% [at 19 µM] | activity change, negative = cytotoxicity [4] -0.534% [at 19 µM] | viability change, negative = cytotoxic [5] 14.7% [at 19 µM] | activity change [7] -3.94% [at 18.9 µM] | activation [17] -1.08% [at 19 µM] | activity change, negative = cytotoxicity [9] 0.797% [at 19 µM] | activity change, negative = cytotoxicity [10] 5.9% [at 19 µM] | activity change, negative = cytotoxicity [11] 2.99% [at 19 µM] | Potency [16] | cAMP activity change [12] -0.0314% [at 18.9 µM, stronger effect = higher value] | activity change, negative = inhibition [13] 0.568% [at 19 µM] | activity change, negative = cytotoxicity [14] 2.64% [at 19 µM]

C=C(C)C(=O)OCCOCC
active: Potency [15] 54.7 µM
inactive: Potency [1] | Potency [3] | Potency [4] | Potency [5] | Potency [6] | Potency [17] | Potency [9] | Potency [11] | Potency [16] | Potency [12] | Potency [13]

Cc1c(N)cccc1[N+](=O)[O-]
inactive: Potency [1] | Potency [15] | Potency [3] | Potency [4] | Potency [5] | Potency [6] | Potency [8] | Potency [18] | Potency [9] | Potency [10] | Potency [11] | Potency [16] | Potency [12] | Potency [13] | Potency [14]

Clc1ccc2c(c1)CCc1cccnc1C2=C1CCNCC1
active: Potency [5] 11.9 µM | Potency [8] 1.68 µM | Potency [10] 33.5 µM | Potency [11] 18.8 µM | Potency [13] 26.6 µM
inactive: Potency [1] | Potency [15] | Potency [3] | Potency [4] | Potency [17] | Potency [16] | Potency [12] | Potency [14]

CCN(CC)CCOC(=O)C(Cc1cccc2ccccc12)CC1CCCO1 (stereo unspecified)
inactive: Potency [1] | Potency [2] | Potency [3] | Potency [4] | Potency [5] | Potency [6] | outcome [7] | Potency [8] | Potency [9] | Potency [11] | Potency [12]

CC(=O)[O][Al][O]C(C)=O
inactive: Potency [1] | Potency [2] | Potency [3] | Potency [4] | Potency [5] | Potency [6] | outcome [7] | Potency [8] | Potency [9] | Potency [11] | Potency [12] | Potency [14]

CCOC(=O)Cc1cccc2ccccc12
inactive: Potency [1] | Potency [15] | Potency [3] | Potency [5] | Potency [6] | outcome [7] | Potency [8] | Potency [17] | Potency [18] | Potency [9] | Potency [10] | Potency [11] | Potency [16] | Potency [12] | Potency [13] | Potency [14]

COc1cc(Cl)ccc1Oc1ccc(Cl)cc1Cl
inactive: Potency [1] | Potency [15] | Potency [3] | Potency [4] | Potency [5] | Potency [6] | Potency [8] | Potency [17] | Potency [18] | Potency [9] | Potency [10] | Potency [11] | Potency [16] | Potency [12] | Potency [14]

COc1cc2nc(N3CCN(C(=O)C4COc5ccccc5O4)CC3)nc(N)c2cc1OC (stereo unspecified)
inactive: Potency [1] | Potency [2] | Potency [3] | Potency [4] | Potency [5] | Potency [6] | outcome [7] | Potency [17] | Potency [9] | Potency [10] | Potency [11] | Potency [12] | Potency [14]

NCC(=O)O
inactive: viability change, negative = cytotoxic [1] -5.8% [at 19 µM] | Potency [2] | activity change, negative = inhibition [3] -0.526% [at 19 µM] | activity change, negative = cytotoxicity [4] 4.81% [at 19 µM] | viability change, negative = cytotoxic [5] -1.71% [at 19 µM] | viability change, negative = cytotoxic [6] 1.33% [at 19 µM] | activity change [7] -0.0794% [at 18.9 µM] | activity change, negative = inhibition [8] 20.6% [at 19 µM] | activation [17] -2.53% [at 19 µM] | activity, negative = inhibition [18] 10% [at 19 µM] | activity change, negative = cytotoxicity [9] 0.351% [at 19 µM] | activity change, negative = cytotoxicity [10] 4.31% [at 19 µM] | activity change, negative = cytotoxicity [11] -1.05% [at 19 µM] | Potency [16] | cAMP activity change [12] -6.62% [at 18.9 µM, stronger effect = higher value] | activity change, negative = inhibition [13] 2.94% [at 19 µM] | activity change, negative = cytotoxicity [14] 6.54% [at 19 µM]

Nc1ncn([C@H]2C[C@H](O)[C@@H](CO)O2)c(=O)n1
inactive: Potency [1] | Potency [2] | Potency [3] | Potency [4] | Potency [5] | Potency [6] | outcome [7] | Potency [8] | Potency [17] | Potency [9] | Potency [10] | Potency [11] | Potency [14]

CC(CC=O)c1ccccc1 (stereo unspecified)
active: Potency [8] 54.5 µM
inactive: Potency [1] | Potency [15] | Potency [3] | Potency [4] | Potency [5] | Potency [6] | Potency [17] | Potency [18] | Potency [9] | Potency [10] | Potency [11] | Potency [16] | Potency [12] | Potency [13] | Potency [14]

O=C(O)C(S)C(S)C(=O)O (stereo unspecified)
inactive: Potency [1] | Potency [2] | Potency [3] | Potency [4] | Potency [5] | Potency [6] | outcome [7] | Potency [8] | Potency [17] | Potency [18] | Potency [9] | Potency [10] | Potency [11] | Potency [12] | Potency [13] | Potency [14]
